Consider nine molecules from PubChem BioAssay (NCI).

Structures are written as SMILES. The panel holds about 83,000 compounds, 20% with a hit somewhere; the sample as a whole holds those more often.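 For each line, cells grew in 96-well plates with the test compound present at a single concentration for 48 hours.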 Unmarked numbers belong to inactive results. Activity calls are given as the source filed them. The calls were made as follows: active = growth percent below 10; inactive = the rest.

Holding throughout (assay): NCI-60 one-dose screen, 48 h (100 = growth as untreated, 0 = no growth, -100 = all killed)
The subject of one assay is HCT-15 colon. The following applies: 10 µM unless noted.
The subject of another assay is SNB-75 CNS. The conditions noted are these: 10 µM.
Another assay relates to SNB-19 CNS. The following applies: 10 µM unless noted.
The subject of a further assay is U251 CNS. The following applies: 10 µM unless noted.
The next assay has as its system PC-3 prostate. The conditions noted are these: 10 µM unless noted.
For the next assay, the system named is SK-MEL-5 melanoma. The following applies: 10 µM unless noted.
The test system of another assay is UACC-62 melanoma. The following applies: 10 µM unless noted.
Another assay concerns LOX IMVI melanoma. The following applies: 10 µM unless noted.
For another assay, the system named is SK-MEL-28 melanoma. The conditions noted are these: 10 µM unless noted.
The subject of the next assay is SK-MEL-2 melanoma. The conditions noted are these: 10 µM unless noted.
For a further assay, the system named is EKVX NSCLC. The conditions noted are these: 10 µM unless noted.
The subject of another assay is SN12C renal. The conditions noted are these: 10 µM unless noted.
The test system of the next assay is UO-31 renal. The following applies: 10 µM unless noted.
The subject of another assay is TK-10 renal. The following applies: 10 µM unless noted.
The test system of another assay is CAKI-1 renal. The conditions noted are these: 10 µM unless noted.
In another assay the test system is A498 renal. The following applies: 10 µM unless noted.
Another assay has as its system CCRF-CEM leukemia. The conditions noted are these: 10 µM unless noted.
The next assay deals with MOLT-4 leukemia. The conditions noted are these: 10 µM unless noted.
Another assay relates to ACHN renal. The following applies: 10 µM unless noted.

Turning to `O=c1[nH]c(-c2ccccc2)nc(CN2CCCCC2)c1O`, the growth with HCT-15 colon is 113%; in the assay with SNB-75 CNS, 96.3%; in the assay on SNB-19 CNS it was 97.3%; in the assay on U251 CNS, 103%; with PC-3 prostate, 105%; in the assay with SK-MEL-5 melanoma, 111%. Further, the growth with UACC-62 melanoma is 98.6%; in the assay on LOX IMVI melanoma, 97.4%; in the assay with SK-MEL-28 melanoma, 111%; with SK-MEL-2 melanoma, 111%; in the assay on EKVX NSCLC, 112%; with SN12C renal it was 93.9%. Moreover, the growth is 95.1% in the assay on UO-31 renal; 108% with TK-10 renal; 91.5% in the assay with CAKI-1 renal; 111% in the assay with A498 renal; 96.8% in the assay with CCRF-CEM leukemia; 120% in the assay on MOLT-4 leukemia.
`C=C1CCC2C3(C)COC(c4ccccc4)OC3CCC2(C)C1/C=C/C1=CCOC1=O` (centres undefined): the growth with HCT-15 colon is 45.6%; in the assay on SNB-75 CNS, 51.7%; in the assay on SNB-19 CNS it was 71.8%; with U251 CNS, 40.1%; with PC-3 prostate, 26.6%; in the assay with SK-MEL-5 melanoma, 76.5%. Also, the growth with UACC-62 melanoma was 58.8%; in the assay on LOX IMVI melanoma, 16.1%; in the assay on SK-MEL-28 melanoma, 98.1%; with SK-MEL-2 melanoma, 51.3%; in the assay on EKVX NSCLC, 96.1%; in the assay on SN12C renal, 24%. Also, the growth with UO-31 renal was 52.6%; with TK-10 renal it was 61.3%; in the assay with ACHN renal, 71.3%; in the assay with A498 renal it was 106%; with CCRF-CEM leukemia, -46.7% (active); in the assay with MOLT-4 leukemia, 45.5%.
`NC1=NN(O)C2=CC([N+](=O)[O-])C=CC2=N1` (centres undefined): the growth in the assay with HCT-15 colon is 101%; with SNB-75 CNS it was 99.5%; with SNB-19 CNS, 119%; in the assay on U251 CNS, 109%; in the assay on PC-3 prostate it was 86.5%; in the assay with SK-MEL-5 melanoma, 109%. For the same molecule, the growth in the assay with UACC-62 melanoma is 122%; with LOX IMVI melanoma, 83.7%; with SK-MEL-28 melanoma it was 117%; with EKVX NSCLC, 99.5%; in the assay on SN12C renal it was 112%; in the assay with UO-31 renal, 93.3%. The growth was 121% with TK-10 renal; 105% in the assay with ACHN renal; 93.8% in the assay on CAKI-1 renal; 109% in the assay with A498 renal; 104% in the assay with CCRF-CEM leukemia; 111% with MOLT-4 leukemia.
For the molecule `COc1ccc(C(=O)c2cc(OC)c3c(c2)OCO3)cc1O`, the growth with HCT-15 colon is 19.1%; with SNB-75 CNS, 30.6%; with SNB-19 CNS, 41%; in the assay on U251 CNS it was 27.9%; in the assay with PC-3 prostate, 29.4%; in the assay on SK-MEL-5 melanoma, -52% (active). Moreover, the growth was 43.6% with UACC-62 melanoma; 26.7% with LOX IMVI melanoma; 65.6% in the assay on SK-MEL-28 melanoma; 71.7% in the assay with SK-MEL-2 melanoma; 58.4% in the assay on EKVX NSCLC; 31.4% in the assay with SN12C renal. In addition, the growth in the assay with UO-31 renal was 46.6%; in the assay on TK-10 renal, 66%; in the assay with CAKI-1 renal, 55.5%; in the assay on A498 renal, 61.9%; in the assay with CCRF-CEM leukemia, 16.5%; in the assay on MOLT-4 leukemia it was 17.8%.
For `Cc1ccc(Cc2c(C=O)nc(N)[nH]c2=O)c2ccccc12`, the growth in the assay on HCT-15 colon was 101%; in the assay with SNB-75 CNS, 93%; in the assay with SNB-19 CNS, 98.5%; with U251 CNS, 95.3%; in the assay with PC-3 prostate, 88.8%; with SK-MEL-5 melanoma, 107%. Besides, the growth in the assay with UACC-62 melanoma is 110%; in the assay with LOX IMVI melanoma, 96.2%; with SK-MEL-28 melanoma it was 104%; in the assay on EKVX NSCLC, 101%; in the assay with SN12C renal it was 96.9%; in the assay on UO-31 renal, 81.2%. For the same molecule, the growth with TK-10 renal was 112%; in the assay on ACHN renal, 107%; in the assay on CAKI-1 renal, 92.7%; in the assay on A498 renal, 118%; in the assay on CCRF-CEM leukemia, 80%; in the assay on MOLT-4 leukemia, 86.8%.
On to `COC(=O)c1cccc2c1N(C)c1c(cccc1C(=O)OC)CC2`, for which the growth is 97.9% with HCT-15 colon; 106% in the assay on SNB-75 CNS; 111% in the assay with SNB-19 CNS; 111% in the assay on U251 CNS; 97.4% in the assay on PC-3 prostate; 106% in the assay on SK-MEL-5 melanoma. For the same molecule, the growth is 98.7% in the assay with UACC-62 melanoma; 87.7% with LOX IMVI melanoma; 120% in the assay with SK-MEL-28 melanoma; 112% with EKVX NSCLC; 107% in the assay with SN12C renal; 101% in the assay on UO-31 renal. Moreover, the growth in the assay on TK-10 renal was 121%; in the assay on ACHN renal, 104%; in the assay on CAKI-1 renal, 97.7%; in the assay on A498 renal, 132%; in the assay with CCRF-CEM leukemia, 89%; in the assay on MOLT-4 leukemia, 97.4%.
Consider `CC(C)OC(=O)N1CCOCC1`, for which the growth in the assay on HCT-15 colon was 101%; with SNB-75 CNS, 86%; in the assay with SNB-19 CNS, 98.5%; in the assay on U251 CNS, 101%; with PC-3 prostate it was 86.9%; in the assay on SK-MEL-5 melanoma, 106%. In addition, the growth in the assay with UACC-62 melanoma is 98.6%; with LOX IMVI melanoma, 102%; in the assay with SK-MEL-28 melanoma, 101%; in the assay with SK-MEL-2 melanoma, 101%; with EKVX NSCLC it was 126%; in the assay on SN12C renal, 97.7%. The growth with CAKI-1 renal is 105%; in the assay with CCRF-CEM leukemia, 102%; with MOLT-4 leukemia it was 110%.
For the molecule `COc1ccc(CN2CCc3c(Sc4ccccc4)nc(N)nc3C2=O)c(OC)c1`, the growth is 66.8% in the assay with HCT-15 colon; 66.5% in the assay on SNB-75 CNS; 82% in the assay with SNB-19 CNS; 72.3% in the assay with U251 CNS; 52.1% with PC-3 prostate; 51.1% with SK-MEL-5 melanoma. Also, the growth was 52.5% in the assay with UACC-62 melanoma; 71.3% with LOX IMVI melanoma; 90.9% with SK-MEL-28 melanoma; 58.6% in the assay with SK-MEL-2 melanoma; 57% with EKVX NSCLC; 53.1% in the assay with SN12C renal. The growth in the assay with UO-31 renal is 29.6%; with ACHN renal, 65%; in the assay on CAKI-1 renal, 27.7%; in the assay with A498 renal it was 66%; in the assay on CCRF-CEM leukemia, 46.7%; in the assay on MOLT-4 leukemia, 35.5%.
On to `Oc1ccccc1/C=N/NC(=S)NC1CC2C=CC1C2` (centres undefined), for which the growth is 35.5% with HCT-15 colon; 105% with SNB-75 CNS; 82.3% in the assay with SNB-19 CNS; 59.4% in the assay on U251 CNS; 75.6% in the assay with PC-3 prostate; 78.3% in the assay with SK-MEL-5 melanoma. Moreover, the growth with UACC-62 melanoma is 82.9%; in the assay on LOX IMVI melanoma it was 44.9%; in the assay with SK-MEL-28 melanoma it was 83.1%; in the assay on EKVX NSCLC, 95.3%; in the assay with SN12C renal it was 92.8%; in the assay on UO-31 renal, 49.8%. In addition, the growth was 103% in the assay on TK-10 renal; 73.6% with ACHN renal; 67.1% with CAKI-1 renal; 96.2% in the assay on A498 renal; 49.5% with CCRF-CEM leukemia; 56.6% in the assay with MOLT-4 leukemia.
